Assay outcomes deposited in PubChem by National Center for Advancing Translational Sciences (NCATS).
Luciferase inh: qHTS Assay for Inhibitors of Firefly Luciferase; Luciferin 4-monooxygenase (Photinus pyralis), P08659; purified firefly luciferase, luminescence, 8 min; Potency, µM (top dose mostly 57.1 µM), for the others: top-dose activity change, negative = inhibition, hits mostly inhibitors; 2.2% of 72,000 active; AID 411, 2009; further: on the % scale 0 is the no-effect control and ±100 the full control effect; nearly all actives have a fitted effect of over 40% in size
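Inhibition of light generation by firefly luciferase from ATP and luciferin was profiled with concentration-response curves per sample, ATP held at 10 uM within the enzyme's linear range. Plates were read by luminescence after an 8-minute ambient incubation.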
TSHR ag: qHTS Assay for Agonists of the Thyroid Stimulating Hormone Receptor. Thyrotropin receptor (Homo sapiens), P16473. HEK293-CNG-TSHR cells (CNG channel as cAMP sensor), membrane potential dye, cAMP. Potency, µM (series often up to 57.1 µM), without a hit: at the highest dose activation, usual class: activators. 0.48% of 73,000 active; active means well fitted activation curve with a large enough effect in the main read-out, with a control signal flat, not every such curve was filed as active; inconclusive means small, poorly fitted or top-dose-only effect, or a change in a side signal; inactive means no such curve, though single readings can be large or run the other way; % of control where 0% means no effect;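 further: the control signal comes from parental cells without the receptor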
Target sequence (P16473 whole entry, looked up): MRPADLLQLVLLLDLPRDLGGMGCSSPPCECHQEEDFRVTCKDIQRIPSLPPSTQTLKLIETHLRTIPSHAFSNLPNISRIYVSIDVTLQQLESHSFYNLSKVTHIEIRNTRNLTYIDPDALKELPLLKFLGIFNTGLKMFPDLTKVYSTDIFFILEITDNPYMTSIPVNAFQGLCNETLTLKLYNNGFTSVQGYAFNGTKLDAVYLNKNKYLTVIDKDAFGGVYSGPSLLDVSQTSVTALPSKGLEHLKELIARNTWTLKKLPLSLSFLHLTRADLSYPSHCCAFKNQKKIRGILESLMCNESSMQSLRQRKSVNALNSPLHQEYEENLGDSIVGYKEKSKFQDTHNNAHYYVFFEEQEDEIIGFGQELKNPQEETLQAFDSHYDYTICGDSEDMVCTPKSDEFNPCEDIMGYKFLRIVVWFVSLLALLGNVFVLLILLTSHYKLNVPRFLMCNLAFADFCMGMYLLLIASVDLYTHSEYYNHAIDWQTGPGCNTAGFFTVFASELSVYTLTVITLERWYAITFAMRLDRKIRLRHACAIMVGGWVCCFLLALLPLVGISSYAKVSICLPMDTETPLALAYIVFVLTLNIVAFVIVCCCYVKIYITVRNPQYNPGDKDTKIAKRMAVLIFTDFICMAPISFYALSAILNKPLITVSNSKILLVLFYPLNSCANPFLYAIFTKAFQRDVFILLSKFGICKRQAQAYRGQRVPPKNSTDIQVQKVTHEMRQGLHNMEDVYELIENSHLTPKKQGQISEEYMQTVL
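HEK 293 cells stably expressing TSHR and a cAMP-gated CNG channel; parental CNG-only cells as counterscreen. Cells preloaded 60 min with membrane potential dye plus 100 uM RO 20-1724, then compound 30 min; fluorescence read at 590 nm.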
HEK293 cAMP cs: qHTS Assay for Agonists of the Thyroid Stimulating Hormone Receptor: Activators of Intracellular cAMP Concentrations in Parental HEK 293 | parental HEK293 CNG cAMP sensor, membrane potential fluorescence | Potency, µM (highest dose often 57.1 µM), without a hit: at the highest dose activation, most hits filed as activators | 2.5% of 73,000 active | AID 938, 2007; further: % of control where 0% means no effect; nearly all actives have a fitted effect of over 55% in size
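Counterscreen for endogenous-receptor signalling: CNG-channel HEK 293 cells report cAMP rise by membrane depolarization. After 60 min dye equilibration with 100 uM RO 20-1724, compounds incubated 30 min before bottom-read fluorescence at 590 nm.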
PK Bst: Pyruvate Kinase; purified pyruvate kinase, luminescence ATP production; ribose 5-phosphate activator present at AC10; Potency, µM; 1.2% of 51,000 active; in the data active means potency below about 11 µM; inconclusive means mostly about 12 µM to 25 µM;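 the screen sought inhibitors and activators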;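 further: scaled between full activation by ribose 5 phosphate and full inhibition by luteolin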
An asterisk follows results filed as active; i = inactive; u = inconclusive; x = no result shown; [ ] = dose if it differs, or a comment. This is a sample that favours compounds with a hit; in the whole collection about 5.2% have one here. Unless noted, the call rests on the fitted dose curve; in most records, active means well fitted curve in the direction sought with a large enough effect; inconclusive means small, poorly fitted or top-dose-only effect, or another doubt; inactive means no such curve, though single readings can be large; an effect the other way counts as inactive or inconclusive. Potency means the concentration at half of the fitted maximal effect.

SMILES	Luciferase inh	TSHR ag	HEK293 cAMP cs	PK Bst
c1ccc2c(c1)Cn1c-2nc2ccccc21	13µM*	u	16µM*	u
CC1CCc2nc(NC(=O)Cc3cccs3)sc2C1 (stereo unspecified)	-25%	-17%	0%	x
Cc1nc2c(ccc3nc(NC(=O)c4ccc5c(c4)OCCO5)sc32)s1	0.79µM*	u	u	0.29*
Nc1nonc1-c1nc2ccccc2n1Cc1ccc(F)cc1Cl	0%	u	16µM*	>57
Cc1ccccc1Cc1c(C)nc2nc(SCC(=O)NCc3ccco3)nn2c1C	2%	17%[11.4 µM]	27%	>57
CCn1cnc2sc(-c3ccccc3)cc2c1=O	13µM*	-2%	6%	u
C=CCSc1nncn1/N=C/c1ccc(OC)cc1	25µM*	7%	1%	i
Clc1ccc(-c2nn3cnnc3s2)c(Cl)c1	-4%	27%	13%	10*
O=C(Nc1nc2ccccc2n1CCN1CCCCC1)c1ccco1	0%	u	-40%	>57
O=C(c1ccc2c(c1)OCCO2)C1CCN(S(=O)(=O)c2ccc(F)cc2)CC1	0%	13%	17%	10*
CN1CCN(C(=O)c2cc(Cl)ccc2Cl)CC1	-2%	u	32µM*	x
Cc1ccc(-c2nnn(CC(=O)N(Cc3cccs3)C(C(=O)NC3CCCC3)c3ccco3)n2)o1 (stereo unspecified)	3%	u	13µM*	>57
CCC1Oc2ccc(C)cc2N(CC(=O)NCCC2=CCCCC2)C1=O (stereo unspecified)	1%	u	6.3µM*	>57
O=C(Nc1ccc(N2CCCC2)cc1)c1ccc(Br)o1	2.5µM*	1%[11.4 µM]	-11%[11.4 µM]	x
Cc1ccc(C)n1-n1c(C)nc2sc(-c3ccccc3)cc2c1=O	-25%	u	3.2µM*	x
O=C(NCc1ccccc1)c1c[nH]c2ccc(S(=O)(=O)Nc3ccc4c(c3)OCCO4)cc2c1=O	-3%	-4%	0%	>57
O=C(Nc1nnc(-c2ccccc2Cl)o1)c1ccco1	13µM*	u	u	x
CCc1cc(=O)oc2cc(OCc3nn[nH]n3)ccc12	5%	-9%	-2%	>57
CCCn1c(NC(=O)c2ccc(Cl)c(S(=O)(=O)N3CCCC3)c2)nc2ccccc21	1%	u	16µM*	>57
COc1ccccc1CN(C(=O)c1ccco1)C(C(=O)NC1CCCC1)c1ccncc1 (stereo unspecified)	0%	u	u	>57
COc1ccc(/C=N/c2nc3ccccc3n2C)cc1OC	20µM*	-5%	-3%	i
N#Cc1cccc(NC(=O)Nc2cccs2)c1	-21%	1%	-7%	x
Oc1cccc(-c2nc3ccccc3s2)c1	10µM*	-4%	6%	9.1*
COc1cccc(NS(=O)(=O)c2cn(C)c(=O)n(C)c2=O)c1	2%	2%	5%	x
CN(C)/C=N/c1nc2ccc3c(c2s1)CCCC3	10µM*	7%	15%	i
SMILES	Luciferase inh	TSHR ag	HEK293 cAMP cs	PK Bst
O=C(CSc1nnc(SCc2ccc(Cl)cc2)s1)N1CCN(C(=O)c2ccco2)CC1	4µM*	x	21%	x
CCCOc1ccccc1-c1nc2n[nH]nc2c(=O)[nH]1	0%	17%	-2%	x
CC1=C(C(=O)Nc2ccccc2)C(c2ccccn2)n2nc(CCCO)nc2N1 (stereo unspecified)	1%	1%	0%	x
FC(F)(F)c1cc(-c2ccco2)nc(-n2nnc3ccccc32)n1	0%	u	25µM*	>57
CCN1CCN(C(=O)c2nn(-c3ccc(OC)cc3)c(=O)c3c2c2ccccc2n3C)CC1	1%	u	u	>57
Cc1cccc2cc(CN(Cc3ccco3)C(=O)NC3CCCCC3)c(=O)[nH]c12	-1%	u	u	x
CCC(=O)O[C@@H]1CC(=O)O[C@H](C)CC=CC=C[C@@H](O)[C@H](C)C[C@H](CC=O)[C@H](O[C@H]2O[C@H](C)[C@@H](O[C@H]3C[C@@](C)(O)[C@@H](OC(=O)CC)[C@H](C)O3)[C@H](N(C)C)[C@H]2O)[C@H]1OC	1%[25.5 µM]	x	x	>26
c1ccc(-c2nc(-c3ccncc3)no2)cc1	-24%	2%	5%	i
COc1cccc(-c2nc(Cc3ccc(OC)c(OC)c3)no2)c1	0%	u	25µM*	x
O=C(Nc1cccc(C(F)(F)F)c1)c1cccnc1	3%	u	u	>57
CC1NC(=O)NC1CCCCC(=O)O (stereo unspecified)	-4%	-8%	4%	x
COC(=O)Cc1cc(=O)[nH]c(Nc2nc3ccccc3o2)n1	16µM*	0%[11.4 µM]	8%[11.4 µM]	x
O=C(Nc1nc(-c2nc3ccccc3s2)cs1)C1CC1	5µM*	9%	17%	x
COCCNC(=O)C(c1ccc(Cl)cc1)N(C(=O)CCC(=O)Nc1ccccn1)C1CCCC1 (stereo unspecified)	2%	15%	25%	>57
O=c1[nH]c(=S)[nH]c(-c2ccccc2)c1Cc1c(O)ccc2ccccc12	3%[11.4 µM]	u	2.5µM*	x
C[C@@H](C(=O)NCC1CC1)[C@H]1C[C@]1(C)[C@H](NC(=O)OCc1ccccc1)c1ccccc1	x	u	10µM*	x
C=CCOC(=O)C1=C(C)NC(SCC(=O)OCC)=C(C#N)C1c1ccc(O)c(OC)c1 (stereo unspecified)	1%	9%	-1%	>57
O=C(CCCN=C1NS(=O)(=O)c2ccccc21)OCC(=O)N1CCc2ccccc21	32µM*	6%	-13%	>57
COc1ccc(-c2cc3nc(-c4ccccc4)cc(N4CCC5(CC4)OCCO5)n3n2)cc1	6%	2%[11.4 µM]	15%	i
O=C(Nc1ccc(F)cc1)N(Cc1ccco1)Cc1cc2cc3c(cc2[nH]c1=O)OCO3	-1%	u	25µM*	3.8*
O=C(c1cc(-c2ccc3c(c2)OCO3)on1)N1CCN(c2ccc(F)cc2)CC1	0%	u	32µM*	>57
CCOc1ccc2nc(NC(=O)COC)sc2c1	20µM*	4%	-1%	i
COc1ccc(CNc2ccnc(-c3ccccc3Cl)n2)c(OC)c1	-4%[2.29 µM]	u	10µM*	x
COc1ccc2c(c1)c1c3n2CCN(C)C3=NCC1	1%	-2%	13%	x
COc1ccc(C(=O)NCC(=O)n2nc(C)cc2C)cc1OC	3%[25.5 µM]	x	x	>26
SMILES	Luciferase inh	TSHR ag	HEK293 cAMP cs	PK Bst
CC(C)C(c1nnnn1C1CCCC1)N(C)C1CCCCC1 (stereo unspecified)	2%	u	20µM*	>57
COc1ccc(NC(=O)c2ccccc2NS(C)(=O)=O)cc1OC	u	-4%	-3%	>57
Cc1c(C(=O)O)cnc2cc(-c3ccc(Cl)cc3)nn12	13µM*	-8%	-3%	x
CC1(C)CC(=O)C2=C(C1)OC(N)=C(C#N)C2C#Cc1ccccc1 (stereo unspecified)	1%	18%	4%	>57
CCCS(=O)(=O)c1nc(S(=O)(=O)c2ccc(C)cc2)c(NCCN2CCOCC2)s1	0%	14%[11.4 µM]	10%[11.4 µM]	x
COc1ccc(OC)c(CCNC(=O)Cn2sc3nc(C)cc(C)c3c2=O)c1	10µM*	2%	-5%	x
O=P(O)(CCc1ccccn1)CN1CCOCC1	-2%	-3%	-3%	x
O=C(Nc1cccc2nsnc12)c1ccc(F)cc1	-3%	12%	17%	x
